Source: PubChem BioAssay AID504652 (National Center for Advancing Translational Sciences (NCATS), 2011)
Values joined by “and” are separate entries in the source; they are usually repeats but may differ in a detail not shown here. Equal entries are not always repeated. The whole screen tested about 360,000 compounds, of which about 11,000 (3.1%) were called active. The entries come from a sample that favours actives as a whole. Values without a mark were called inactive. Rule as the data show it: active = activity change below about -30%; inactive = the rest.

target: D(1A) dopamine receptor (Homo sapiens) (UniProt P21728); assay: Antagonist of Human D 1 Dopamine Receptor: qHTS; settings: HEK293 TREx D1 cells, calcium flux, dopamine EC80; at 10 µM; active compounds read low
Sequence (P21728 whole entry, looked up): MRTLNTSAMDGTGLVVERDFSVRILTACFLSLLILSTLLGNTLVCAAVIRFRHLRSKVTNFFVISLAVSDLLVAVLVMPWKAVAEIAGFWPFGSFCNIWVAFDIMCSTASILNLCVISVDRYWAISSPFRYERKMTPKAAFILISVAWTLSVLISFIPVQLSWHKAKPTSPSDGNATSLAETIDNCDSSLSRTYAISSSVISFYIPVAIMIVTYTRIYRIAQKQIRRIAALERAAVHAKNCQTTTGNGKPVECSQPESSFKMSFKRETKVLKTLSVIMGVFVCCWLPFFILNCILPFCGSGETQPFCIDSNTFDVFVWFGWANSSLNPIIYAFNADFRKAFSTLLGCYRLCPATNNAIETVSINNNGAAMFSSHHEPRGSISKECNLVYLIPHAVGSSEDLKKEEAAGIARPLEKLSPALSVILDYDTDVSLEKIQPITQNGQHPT
In short: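 Using tetracycline-induced force-coupled D1 Hek293 cells and a calcium dye, signals were followed for 180 s after compound, then for 180 s after EC80 dopamine, to detect inhibitors.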
% is scaled to controls: 0 for no effect and ±100 for the full control effect.

Compound	activity change, negative = inhibition
Cc1ccc(S(=O)(=O)N(CC(=O)Nc2ccc(Cl)cc2Cl)c2ccccc2C)cc1	-14.7%
O=Cc1c(N2CCN(c3cccc(Cl)c3)CC2)nc2ccccn2c1=O	-43.5% (active)
COc1ccc(C(=O)N2CCC(c3nc4ccccc4o3)CC2)cc1	4.96%
COc1cn(CC(=O)Nc2cccc(C)c2C)c(CN2CCCCC2)cc1=O	-18.9%
CCC(=O)N1CCc2cc(S(=O)(=O)NC(Cc3ccccc3)C(=O)NCc3ccc(C)cc3)ccc21 (stereo not drawn)	20.6%
Cc1cccc(NC(=O)c2nc(S(=O)(=O)Cc3ccccc3)ncc2Cl)c1	-28.7%
CNC(=O)c1sc(Nc2ccc(OCc3ccccc3)cc2)nc1C	-6.26%
Cc1ccc(C)c(S(=O)(=O)n2cnc3ccccc32)c1	1.78%
Cc1ccc(N2CCN(c3ccc([N+](=O)[O-])cn3)CC2)c(C)c1	8.06%
O=C(Nc1cccc(-c2cccc(Cl)c2)c1)C1CCN(C2CCC2)CC1	-10%
COC(=O)c1ccccc1NC(=O)c1ccc(C#N)cc1	6.29%
Cc1cc(Cl)ccc1OCCCC(=O)NCc1ccncc1	-15.1%
O=C(Nc1ccccc1)OCc1cc(-c2ccc(Cl)cc2)on1	-32.2% (active)
COc1ccc(C(=O)OCC(=O)Nc2ccc3[nH]c(=O)[nH]c3c2)c(OC)c1OC	-37.4% (active)
CC(Nc1ccc(-c2nc(-c3ccco3)no2)cc1[N+](=O)[O-])c1ccccc1 (stereo not drawn)	-5.4%
O=C(COc1ccc(Cl)cc1)NCc1nnc(SCC(=O)NCC2CCCO2)o1 (stereo not drawn)	-31.2% (active)
CCOc1ccc(NC(=O)c2cnn(-c3ccccc3)c2-n2cccc2)cc1	-0.471%
O=C(Cn1cnc2c(cnn2-c2ccccc2)c1=O)NCc1ccccc1	5.27%
Cc1ccc(C(=O)OCC(=O)N2CC(C)CC(C)C2)cc1S(=O)(=O)N1CCCCC1 (stereo not drawn)	-14.5%
CC(C)(C)C(=O)/C(C#N)=C/c1ccc(O)cc1	-33.6% (active)
NS(=O)(=O)c1ccc2nc(NC(=O)CS(=O)(=O)c3ccc(F)cc3)sc2c1	3.05%
CCc1cccc(NC(=O)CCNS(=O)(=O)c2cccc3nonc23)c1	8.81% and 29.5%

Compound	activity change, negative = inhibition
CCOC(=O)c1cc2c(=O)n3ccccc3nc2n(CCCOC)c1=NC(=O)C(C)Oc1ccccc1 (stereo not drawn)	-0.513%
CCC(=O)N1CCc2cc(S(=O)(=O)NC(C(=O)Nc3ccc(C(C)=O)cc3)C(C)C)ccc21 (stereo not drawn)	-1.32%
Cc1cc(C)c(NC(=O)CCc2c(C)nc3c(c(C)nn3C(C)(C)C)c2C)c(C)c1	1.02%
O=C(Nc1nnc(C2CC2)s1)C1=NN(C2CCS(=O)(=O)C2)C(=O)CC1 (stereo not drawn)	-30.2% (active)
CCOC(=O)[C@@H]1[C@H]2COc3cc(OC)ccc3[C@H]2N2C(=O)N(c3ccc(F)cc3)C(=O)[C@]12C	-0.628%
CC(C)CNS(=O)(=O)c1ccc(CCC(=O)NCc2ccc(Cl)cc2)cc1	3.95%
COc1ccc(Cl)cc1-n1c(CCC(=O)O)ccc1-c1ccc(C)cc1	-15.3%
O=C(CNC(=O)c1ccc(Cl)cc1Cl)OC(C(=O)Nc1cc(C(F)(F)F)ccc1Cl)c1ccccc1 (stereo not drawn)	6.17%
CCC(C(=O)OCC(=O)Nc1ccc(C(=O)Nc2ccc(OC)cc2)cc1)c1ccccc1 (stereo not drawn)	-57.6% (active)
CCOc1cc(NC(=S)NCc2ccco2)c(OCC)cc1NC(=O)c1ccco1	-1.48%
Cc1ccsc1/C=N/n1c(=S)[nH]nc(C)c1=O	0.744%
CCc1ccc(NC(=O)CN2C(=O)CCSc3ccc(S(=O)(=O)N4CCCC4)cc32)cc1	4.1%
O=C(Cn1cnc2c(oc3ccccc32)c1=O)Nc1ccc(OC(F)(F)F)cc1	17.3%
O=C(CC1Oc2ccc(Cl)cc2NC1=O)NCc1ccccc1 (stereo not drawn)	-13.4%
N#CN1CCC(NC(=O)c2ccc(F)cc2)CC1	-14.9%
COc1cccc2[nH]c(C(=O)NCCc3ccccc3)cc12	-6.46%
CCN1CCN(Cc2c(O)ccc3oc(C)c(C(=O)Nc4ccc(C)cc4C)c23)CC1	7.06%
Cc1ccc(C)c(N2CCN(C(=O)CN3C(=O)COc4ccc(S(=O)(=O)N5CCCCCC5)cc43)CC2)c1	-0.74%
CCc1nnc(SCc2nc(-c3cccc(C)c3)oc2C)c2cc3sc(C)cc3n12	8.82%
CCCS(=O)(=O)N1CCCC(C(=O)NCCN2CCCCC2C)C1 (stereo not drawn)	-41.8% (active)
COc1cccc(CNC(=O)Cn2c(=O)c3cccn3c3ccc(F)cc32)c1OC	4%
O=C(Cc1cccs1)Nc1nnc(SCc2ccc(F)cc2)s1	-79.5% (active)

Compound	activity change, negative = inhibition
O=C(CC1NCCNC1=O)Nc1ccc(Oc2ccccc2)cc1 (stereo not drawn)	1.7%
O=C(COC(=O)c1ccco1)NCc1ccc(Cl)cc1	-43.8% (active)
Cc1ccc2[nH]cc(CCNC(=O)C3CCCCC3)c2c1	-23.8%
CCOCCc1nn2c(=O)cc(COC(=O)CNC(=O)c3ccc(C(C)(C)C)cc3)nc2s1	-0.812%
Cc1nc(N2CCOCC2)c2c(C(=O)NCc3cccc(Cl)c3)c(C)oc2n1	6.25%
CCOC(=O)CSC1=Nc2ccccc2C2=NC(CCC(=O)NCc3ccc(F)cc3)C(=O)N12 (stereo not drawn)	7.77%
COc1ccc(S(=O)(=O)NCC(c2ccc(N(C)C)cc2)N2CCc3ccccc32)cc1OC (stereo not drawn)	-64.5% (active)
CC(Sc1oc(-c2ccco2)nc1S(=O)(=O)c1ccc(Br)cc1)c1ccccc1 (stereo not drawn)	6.94%
Cc1cccc(CCNC(=O)c2ccc3c(c2)nc2n3CCC(C)C2)c1 (stereo not drawn)	2.06%
O=C(NCc1ccncc1)c1ccc(NS(=O)(=O)c2cccc([N+](=O)[O-])c2)cc1	-49% (active)
CC(C)Oc1ccc(CNC(=O)C2CCN(c3nc4ccccc4n(C)c3=O)CC2)cc1	18.8%
Cn1c(Nc2ccccc2)cc(=O)n(C)c1=O	4.71%
Cc1cccc(CC(=O)N2CC(=O)Nc3ccc(F)cc3C2c2ccccc2)c1 (stereo not drawn)	-5.67%
COc1ccc(C(=O)Nc2onc3c2CCCC3)cc1	-17.5%
CC1(C)NC(=O)N(CCOc2cccc(Oc3ccccc3)c2)C1=O	1.02%
COc1ccc(NC(=O)C2CCN(S(=O)(=O)c3ccc4[nH]c(=O)oc4c3)CC2)c(OC)c1	1.07%
CC(C)NC(=O)NC(=O)CSc1nnc(-c2ccccc2F)n1N	2.73%
CN1CCN(C(=O)c2ccc(NS(=O)(=O)c3ccccc3)cc2)CC1	-3.19%
CCCc1nn2c(=O)cc(COC(=O)c3ccc(NC(=O)COc4ccc(F)cc4)cc3)nc2s1	-16.4%
CCOc1ccc(N(CC(=O)NCCc2ccc(OC)cc2)S(C)(=O)=O)cc1	6.98%
COc1ccc(C2NC(=O)N(C)C3=C2C(=O)N(c2ccc(C(=O)O)cc2)C3)cc1 (stereo not drawn)	-10.6%
CC(C)c1ccc(NC(=O)NC2CCCCC2)cc1	-4.57%

Compound	activity change, negative = inhibition
COc1ccc(CNC(=O)CCc2c(C)nn(-c3ccc(N4CCCC4)nn3)c2C)cc1	8.22%
Cc1nn(-c2ccc(N3CCCCC3)nn2)c(C)c1CCC(=O)NCc1ccccc1F	-7.94%
Cn1c(=O)c2c(nc(SCC(=O)Nc3ccc(F)cc3)n2Cc2ccc(Cl)cc2)n(C)c1=O	-3.1%
COCc1ccc(CN2CCC(Oc3ccc(C(=O)NCc4ccccn4)cc3)CC2)o1	-5.9%
Cc1ccc2c(c1)N(C(=O)CCC(=O)NCc1ccccc1F)CC(C)O2 (stereo not drawn)	-22.7%
CN(C)S(=O)(=O)c1cccc(NC(=O)Cc2ccsc2)c1	-5.36%
Cc1ccc2nc(COc3ccccc3NC(=O)Nc3ccc(F)c(Cl)c3)cc(=O)n2c1	-18.5%
Cc1cc2ccccc2n1CCNC(=O)c1ccc(F)cc1	-21.6%
COCCN(Cc1ccccc1)C(=O)Cc1ccc(S(=O)(=O)N2CCOCC2)s1	-46% (active)
O=C(O)c1ccc(Cn2c(SCc3ccc(F)cc3)nc3ccncc32)cc1	11.2%
Cc1cccc(C(=O)NCCCN2CCCC2=O)c1	-31.5% (active)
Cc1nc(-c2ccc(F)cc2)c(CC(=O)Nc2cccc(S(=O)(=O)N3CCOCC3)c2)s1	4.46%
Cc1ccsc1CN(C(=O)c1oc2ccc(Br)cc2c1C)C1CCS(=O)(=O)C1 (stereo not drawn)	-12.9%
Cc1ccc2oc(C(=O)Nc3ccc(S(=O)(=O)N4CCCCCC4)cc3)cc(=O)c2c1	-13.8%
Cc1ccc(-n2nnnc2CNC(=O)c2ccccc2C)cc1C	-3.19%
Cc1ccc2oc(=O)c3cnn(CC(=O)N4CCN(c5cccc(Cl)c5)CC4)c3c2c1	4.75%
COc1cc(NC(=O)C2=CC(c3ccco3)=NS(=O)(=O)N2C)cc(OC)c1OC	-11.3% and -11.4%
O=C1C=C(c2cccc(Cl)c2)C[C@@H](c2ccc(F)cc2)C1	-32% (active)
N#Cc1cccc(Nc2c3c(nc4ccccc24)CCCC3)c1	-36.2% (active)
COc1ccccc1C(=O)NCCn1cc(SCc2ccccc2Cl)c2ccccc21	-10.4%
O=C(NCc1ccc(Cl)cc1)c1cc2c(nc3sccn32)s1	-58.9% (active)
CCC(Cc1ccccc1)NS(=O)(=O)c1ccc2c(c1)NC(=O)CS2 (stereo not drawn)	-0.0752%
